From PubChem BioAssay (EPA / NIEHS)
Calls of active or inactive are those of the source. The calls were made as follows: active = hit-call score of the fitted dose curve at least 0.9, where 1 is the maximum; inactive = score below 0.9.

Key:
[1] = read-out: TIMP metallopeptidase inhibitor 2 (TIMP2), TIMP2 (gene 7077); assay: BSK_KF3CT_TIMP2: BioMAP Diversity Plus: KF3CT Assay for TIMP metallopeptidase inhibitor 2 (TIMP2) Biomarker Activity (AID 2283071); details: primary human keratinocytes with fibroblasts; actives raise or lower the signal
Procedure, shortened: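 Keratinocyte–fibroblast co-culture, 24 h exposure; TIMP-2 ELISA, DMSO-normalised bidirectional fit. Parallel SRB (0.1%, TCA-fixed, 560 nm) total-protein staining gauges cytotoxicity.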

[2] = read-out: Transforming growth factor beta 1 (TGFb1), TGFB1 (gene 7040); assay: BSK_KF3CT_TGFb1: BioMAP Diversity Plus: KF3CT Assay for Transforming growth factor beta 1 (TGFb1) Biomarker Activity (AID 2283072); details: primary human keratinocytes with fibroblasts; actives raise or lower the signal
Procedure, shortened: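 Signal changes in either direction, relative to DMSO, define activity here. TGF-b1 is read by ELISA from a human keratinocyte-fibroblast co-culture 24 h post-dose.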

[3] = read-out: C-C motif chemokine 2 (Homo sapiens) (UniProt P13500); assay: BSK_KF3CT_MCP1: BioMAP Diversity Plus: KF3CT Assay for Monocyte Chemoattractant Protein 1 (MCP1/CCL2) Biomarker Activity (AID 2283073); details: primary human keratinocytes with fibroblasts; actives raise or lower the signal
Procedure, shortened: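 Biomarker MCP-1 is measured by ELISA in primary human keratinocytes co-cultured with foreskin fibroblasts, 24 h after chemical treatment; DMSO serves as the negative control and activity baseline.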

[4] = read-out: Matrix Metallopeptidase 9 (MMP9), MMP9 (gene 4318); assay: BSK_KF3CT_MMP9: BioMAP Diversity Plus: KF3CT Assay for Matrix Metallopeptidase 9 (MMP9) Biomarker Activity (AID 2283074); details: primary human keratinocytes with fibroblasts; actives raise or lower the signal;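 as to AC50: MMP9 protein level quantified by ELISA in the co-culture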
Procedure, shortened: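 Human keratinocyte and foreskin fibroblast co-culture exposed to chemicals for 24 h; MMP9 biomarker measured by ELISA, bidirectional fitting relative to DMSO; cytotoxicity tracked by SRB total protein staining in parallel cultures.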

[5] = read-out: urokinase plasminogen activator (uPA), PLAU (gene 5328); assay: BSK_KF3CT_uPA: BioMAP Diversity Plus: KF3CT Assay for urokinase plasminogen activator (uPA) Biomarker Activity (AID 2283075); details: primary human keratinocytes with fibroblasts; actives raise or lower the signal
Procedure, shortened: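 Primary human keratinocyte/foreskin fibroblast co-culture exposed to chemical; uPA measured by ELISA at 24 h. Bidirectional fit versus DMSO, with parallel SRB total-protein staining for cytotoxicity.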

CD40, CD40 (gene 958) [6] = assay: BSK_LPS_CD40: BioMAP Diversity Plus: LPS Assay for CD40 Biomarker Activity (AID 2283076); details: primary human HUVEC with PBMC; actives raise or lower the signal
Procedure, shortened: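 Using a multiplexed primary human co-culture (umbilical vein endothelium plus PBMC), CD40 was read by ELISA 24 h after dosing, with cytotoxicity tracked by sulforhodamine B staining of parallel cultures and activity fitted bidirectionally versus DMSO.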

[7] = read-out: E-selectin (Homo sapiens) (UniProt P16581); assay: BSK_LPS_Eselectin: BioMAP Diversity Plus: LPS Assay for Eselectin Biomarker Activity (AID 2283077); details: primary human HUVEC with PBMC; actives raise or lower the signal
Procedure, shortened: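 Dose chemical onto LPS-driven HUVEC/PBMC co-culture; after 24 h, run ELISA for E-selectin; fit up- and down-going responses relative to DMSO control.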

[8] = read-out: Interleukin-8 (IL8), CXCL8 (gene 3576); assay: BSK_LPS_IL8: BioMAP Diversity Plus: LPS Assay for Interleukin-8 (IL8) Biomarker Activity (AID 2283078); details: primary human HUVEC with PBMC; actives raise or lower the signal
Procedure, shortened: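 In this LPS system, chemical-treated human umbilical vein endothelium/PBMC co-cultures were harvested at 24 h for IL-8 ELISA.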

[9] = BSK_LPS_SRB: Viability Assessment in the BioMAP Diversity Plus: LPS Assay (AID 2283079); details: primary human HUVEC with PBMC;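 also: total protein by sulforhodamine B absorbance as a cytotoxicity measure; measured one day after compound addition; fitted in both directions against DMSO so loss or gain of signal counts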
Procedure, shortened: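 Cytotoxicity endpoint in human endothelial–PBMC co-culture: 24 h exposure, then SRB (0.1%) staining, 560 nm read.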

[10] = read-out: Interleukin-1 alpha (IL1a), IL1A (gene 3552); assay: BSK_LPS_IL1a: BioMAP Diversity Plus: LPS Assay for Interleukin-1 alpha (IL1a) Biomarker Activity (AID 2283080); details: primary human HUVEC with PBMC; actives raise or lower the signal
Procedure, shortened: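 Primary human HUVEC and PBMC co-culture stimulated with LPS is dosed and harvested at 24 h. Both increases and decreases in ELISA-measured IL-1a are scored relative to DMSO.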

[11] = read-out: Monocyte Chemoattractant Protein-1 (MCP1), CCL2 (gene 6347); assay: BSK_LPS_MCP1: BioMAP Diversity Plus: LPS Assay for Monocyte Chemoattractant Protein-1 (MCP1) Biomarker Activity (AID 2283081); details: primary human HUVEC with PBMC; actives raise or lower the signal;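 as to AC50: secreted MCP-1 protein quantified by ELISA in culture supernatant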
Procedure, shortened: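 Values derive from bidirectional fitting against DMSO of ELISA-measured MCP-1 in a human primary endothelial and mononuclear cell co-culture, 24 h after chemical addition under LPS activation.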

[12] = BSK_LPS_PGE2: BioMAP Diversity Plus: LPS Assay for Prostaglandin E2 (PGE2) Biomarker Activity (AID 2283082); details: primary human HUVEC with PBMC; actives raise or lower the signal;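 as to AC50: secreted prostaglandin E2 measured by ELISA in LPS-stimulated co-culture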
Procedure, shortened: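 Endpoint derived from bidirectional curve fitting versus DMSO of ELISA-measured PGE2 in LPS-stimulated human primary vascular co-culture (HUVEC with PBMC) harvested at 24 h.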

[13] = read-out: Macrophage colony-stimulating factor (MCSF), CSF1 (gene 1435); assay: BSK_LPS_MCSF: BioMAP Diversity Plus: LPS Assay for Macrophage colony-stimulating factor (MCSF) Biomarker Activity (AID 2283083); details: primary human HUVEC with PBMC; actives raise or lower the signal
Procedure, shortened: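 Bidirectional fit versus DMSO of ELISA-measured M-CSF in co-cultured human umbilical vein endothelial cells and PBMC, sampled 24 h after dosing.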

[14] = read-out: Tissue Factor, F3 (gene 2152); assay: BSK_LPS_TissueFactor: BioMAP Diversity Plus: LPS Assay for Tissue Factor Biomarker Activity (AID 2283084); details: primary human HUVEC with PBMC; actives raise or lower the signal
Procedure, shortened: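 Read-out: CD142 ELISA, 24 h. System: LPS-driven human endothelial/PBMC co-culture. Analysis: up- or down-signal fitted against DMSO.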

[15] = read-out: Tumor necrosis factor (Homo sapiens) (UniProt P01375); assay: BSK_LPS_TNFa: BioMAP Diversity Plus: LPS Assay for Tumour Necrosis Factor alpha (TNFa) Biomarker Activity (AID 2283085); details: primary human HUVEC with PBMC; actives raise or lower the signal
Procedure, shortened: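 Primary human vascular co-culture of HUVEC and PBMC; TNFa ELISA 24 h after treatment, analysed as increase or decrease relative to DMSO control.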

[16] = read-out: Vascular cell adhesion molecule 1 (VCAM1), VCAM1 (gene 7412); assay: BSK_LPS_VCAM1: BioMAP Diversity Plus: LPS Assay for Vascular cell adhesion molecule 1 (VCAM1) Biomarker Activity (AID 2283086); details: primary human HUVEC with PBMC; actives raise or lower the signal
Procedure, shortened: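 Primary human vascular co-culture (umbilical vein endothelium plus PBMC) stimulated with LPS received chemical; 24 h later VCAM-1 was read by ELISA. Overt cytotoxicity was assessed by sulforhodamine B staining of parallel cultures at the same time point.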

CD38, CD38 (gene 952) = assay: BSK_SAg_CD38: BioMAP Diversity Plus: SAg Assay for CD38 Biomarker Activity (AID 2283087); details: primary human HUVEC with PBMC; actives raise or lower the signal
Procedure, shortened: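 Fluorescence ELISA of cell-surface CD38 served as the read-out, with either increase or decrease fitted against DMSO controls. Cells were a human umbilical vein endothelium plus PBMC co-culture under SEB/TSST-1 stimulation, measured 24 h after dosing.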

CD40, CD40 (gene 958) [17] = assay: BSK_SAg_CD40: BioMAP Diversity Plus: SAg Assay for CD40 Biomarker Activity (AID 2283088); details: primary human HUVEC with PBMC; actives raise or lower the signal
Procedure, shortened: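 Endpoint derived by fitting increases or decreases versus DMSO controls. CD40 is detected by fluorescence ELISA in a human vascular co-culture of endothelium and PBMC at 24 h.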

CD69, CD69 (gene 969) = assay: BSK_SAg_CD69: BioMAP Diversity Plus: SAg Assay for CD69 Biomarker Activity (AID 2283089); details: primary human HUVEC with PBMC; actives raise or lower the signal;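 as to AC50: cell surface CD69 protein quantified by ELISA with fluorescence detection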
Procedure, shortened: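 Values derive from bidirectional fitting relative to DMSO vehicle. Cells: umbilical vein endothelium plus peripheral blood mononuclear cells, treated 24 h before fluorescent ELISA for CD69.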

[18] = read-out: Monocyte Chemoattractant Protein-1 (MCP1), CCL2 (gene 6347); assay: BSK_SAg_MCP1: BioMAP Diversity Plus: SAg Assay for Monocyte Chemoattractant Protein-1 (MCP1) Biomarker Activity (AID 2283090); details: primary human HUVEC with PBMC; actives raise or lower the signal
Procedure, shortened: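 MCP-1 levels in the endothelial–PBMC SAg co-culture were quantified by ELISA at 24 h post-dosing; both increases and decreases versus DMSO scored. Cytotoxicity monitored by SRB total protein in parallel cultures.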

Measured: AC50

Sequence of Tumor necrosis factor (Homo sapiens) (P01375 whole entry, looked up): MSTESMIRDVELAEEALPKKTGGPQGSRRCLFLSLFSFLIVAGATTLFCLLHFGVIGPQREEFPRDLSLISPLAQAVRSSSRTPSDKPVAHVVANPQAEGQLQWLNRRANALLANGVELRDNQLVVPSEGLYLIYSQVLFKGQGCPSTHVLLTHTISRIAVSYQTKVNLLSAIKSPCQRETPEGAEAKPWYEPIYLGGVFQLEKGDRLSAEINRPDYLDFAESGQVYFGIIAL
Sequence of E-selectin (Homo sapiens) (P16581 whole entry, looked up): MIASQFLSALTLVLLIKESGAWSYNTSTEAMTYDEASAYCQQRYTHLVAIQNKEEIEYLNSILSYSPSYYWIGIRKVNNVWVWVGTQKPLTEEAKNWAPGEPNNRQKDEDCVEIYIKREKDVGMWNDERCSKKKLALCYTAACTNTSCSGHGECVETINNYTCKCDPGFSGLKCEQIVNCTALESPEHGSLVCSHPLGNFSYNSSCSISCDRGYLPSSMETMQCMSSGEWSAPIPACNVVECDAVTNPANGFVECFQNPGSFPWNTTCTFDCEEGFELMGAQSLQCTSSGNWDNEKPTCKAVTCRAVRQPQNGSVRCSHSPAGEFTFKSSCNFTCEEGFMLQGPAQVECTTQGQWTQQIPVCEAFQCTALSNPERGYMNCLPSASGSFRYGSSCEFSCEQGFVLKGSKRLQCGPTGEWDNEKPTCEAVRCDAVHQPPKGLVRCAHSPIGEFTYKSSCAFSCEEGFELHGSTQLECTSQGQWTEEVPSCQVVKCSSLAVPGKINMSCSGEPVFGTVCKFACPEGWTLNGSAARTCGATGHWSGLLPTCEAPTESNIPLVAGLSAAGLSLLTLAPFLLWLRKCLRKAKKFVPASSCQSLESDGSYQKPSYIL

CC(C)N1C(=O)N(c2ccccc2)CSC1=NC(C)(C)C
inactive: [1] | [2] | [3] | [5]
active: [4] 31.6 µM | CD40, CD40 (gene 958) [6] 28.2 µM | [7] 30.6 µM | [8] 17.1 µM | [9] 34 µM | [10] 30.6 µM | [11] 30.5 µM | [12] 33.2 µM | [13] 18.9 µM | [14] 32.6 µM | [15] 32.1 µM | [16] 31.6 µM | CD38, CD38 (gene 952) 30.7 µM | CD40, CD40 (gene 958) [17] 33.4 µM | CD69, CD69 (gene 969) 30.3 µM | [18] 34.5 µM

O=P(O)(O)CCCl
not listed: CD38, CD38 (gene 952)
inactive: all other assays above

CCCCC(O)(Cn1cncn1)c1ccc(Cl)cc1Cl (stereo not drawn)
active: [12] 3.81 µM
not listed: [5]
inactive: all other assays above

CCSC(=O)N1CCCCCC1
not listed: [16] | CD38, CD38 (gene 952)
inactive: all other assays above

COCC(=O)N(c1c(C)cccc1C)C(C)C(=O)OC (stereo not drawn)
not listed: [16]
inactive: all other assays above

CC(C)Nc1nc(Cl)nc(NC(C)C)n1
active: [15] 7.35 µM
not listed: [16]
inactive: all other assays above

CCNP(=S)(OC)O/C(C)=C/C(=O)OC(C)C (stereo not drawn)
active: [3] 0.733 µM
not listed: [5]
inactive: all other assays above
